About 83,000 compounds went through this panel and 20% of them were active in at least one assay; those are over-represented in the sample as a whole.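 How to read the values: 0–100, growth inhibition (40 = 60% inhibited); 0, no net growth; -100 to 0, cell death (-40 = 40% of starting cells died; -100 = all dead).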 Unmarked numbers belong to inactive results. Active and inactive are the calls of the source.

The subject of the assay is UACC-62 melanoma. As to the kind of experiment: NCI-60 one-dose screen, 48 h (100 = growth as untreated, 0 = no growth, -100 = all killed). To be noted: 10 µM unless noted. The protocol: Growth inhibition of the UACC-62 human tumor cell line is measured as a screen for anti-cancer activity. Cells are grown in 96 well plates and exposed to the test compound for 48 hours. Compounds are tested at a single concentration, which is 10^-5 M for most compounds. The reported endpoint is percent growth (GI% or GIPRCNT), where numbers from 0 - 100% represent growth inhibition, and numbers from -100% - 0 represent cell death. For example, a value of 40 represents 60% growth inhibition. A value of 0 means no net growth occurred over the course of the experiment. A value of -40 indicates 40% of cells at the beginning of the experiment died by the end of the experiment. A value of -100 means all cells are dead at the end of the experiment.
NCI-60 Human Tumor Cell Lines Screen was performed using the standard one-dose NCI protocol, which is described in more detail at https://dtp.cancer.gov/discovery_development/nci-60/default.htm.
Compounds with GIPRCNT values below 10 were considered active. Activity score was based on GIPRCNT using the following formula: […]
Score is 0 for GIPRCNT values of 100 or above, 50 for GIPRCNT values of 0, and 100 for GIPRCNT values of -100.
On to `O=C1Nc2cc(OC(F)(F)F)ccc2Oc2ccc(-c3ccnc(N4CCNCC4)c3)cc21`, for which the growth was -70.7% (active).

For the compound `O=C(NCCCNc1cc(-c2cn(-c3ccccc3)nc2-c2cccc(O)c2)ccn1)Nc1cccc(C(F)(F)F)c1`, the growth was 19.9%.

As for `Cc1ccc(NC(=O)c2ccc(CN3CCN(C)CC3)c(I)c2)cc1Oc1ccc(-c2[nH]nc3ncnc(N)c23)cc1`, the growth was 85%.

With `O=C1Nc2ccc(Cl)cc2/C1=C/c1ccc(OCc2ccc(Br)cc2F)cc1`, the growth was 93.6%.

On to `CC(c1ccccc1)N1C(=O)/C(=C/c2csc(C#N)n2)SC1=S` (stereo not given), for which the growth is 85.4%.

For `CN(C)C(=O)c1ccccc1-n1cnc2ccccc2c1=O`, the growth is 96.9%.

Take `O=c1[nH]c2cc(Cl)ccc2n1C1CCN(c2ccc3nnc(Cl)n3n2)CC1`: the growth is 75.8%.

`O=C(Nc1ccc(Cl)cc1)Nc1nc2ccc([N+](=O)[O-])cc2s1`: the growth is -30.2% (active).

With `CCOC(=O)/C(F)=C/C1CC1C1CCCCC1` (stereo not given), the growth was 95.5%.

Turning to `CN1CCN(c2ccc(C(=O)Nc3cccc(-c4cn(-c5ccc(S(N)(=O)=O)cc5)nn4)c3)cc2C(F)(F)F)CC1`, the growth is 82.7%.

As to `COc1ccc(/C=C/C(=O)c2nnn(-c3ccc(C(=O)O)cc3)c2C)cc1OC`, the growth was 90.3%.

As to `O=C1/C(=C/c2ccccc2[N+](=O)[O-])Oc2ccc(O)cc21`, the growth was 37.1%.

Turning to `CC(C)SC1=NC(=C(C(=N1)NC2=ClC=CC=C2)C#N)C3=CC=CC=C3`, the growth was 84%.

As to `O=C1[C@H]2Cc3c([nH]c4ccccc34)[C@@H](c3ccc(Cl)cc3)N2C(=O)CN1C1CCN(Cc2c(Cl)cccc2Cl)CC1`, the growth was 81.8%.

As for `CCOC(=O)c1ccc(N/C=C/C(=O)c2ccccc2)cc1`, the growth was 87.5%.

For `CN1CCN(c2ccc(NC(=O)Nc3ccc4c(ccn4-c4cccc(C(N)=O)n4)c3)cc2C(F)(F)F)CC1`, the growth is 94.1%.

Consider `O=C(/C=C1\C=CN(CCCCO)c2ccccc21)n1ccc2ccccc21`, for which the growth was 87.6%.

As for `CCC(CC)N1C(=O)/C(=c2\sc3n(c2=O)C2C(NN=3)N(CC)C(=O)N2CC)c2ccccc21` (stereo not given), the growth was 15.2%.

For the compound `Cc1ccc(-n2cc(/C=C/C(=O)c3ccc(S(C)(=O)=O)cc3)c(-c3ccc(S(C)(=O)=O)cc3)n2)cc1`, the growth was 78.1%.

For the compound `N/C(=N\c1nc2ccc([N+](=O)[O-])cc2s1)C(Cl)(Cl)Cl`, the growth was 54.7%.

With `COc1ccc(C(=O)c2c(N)c(C#N)cn2-c2cccc(OC)c2)cc1`, the growth is 18.8%.

Regarding `C=CCn1c(SCC(=O)Nc2cccc(C(=O)/C=C/c3ccc(Cl)cc3)c2)nc2ccccc2c1=O`, the growth is 72.2%.

Consider `C#CCOc1ccc(C(Nc2cc(Cl)ccc2Cl)c2nnnn2C2CCCCC2)cc1` (stereo not given), for which the growth was 66.7%.

With `c1ccc(-c2c(-c3ccccc3)[n+](Cc3ccc4ccccc4c3)c(-c3ccccc3)n2Cc2ccc3ccccc3c2)cc1`, the growth is -88.6% (active).

As for `O=C(Nc1cc(Cl)cc(Cl)c1)Nc1ccc2oc(=O)ccc2c1`, the growth is 2.84% (active).

On to `CS(=O)(=O)c1nccc(-c2c(-c3ccc(F)c(OCCc4ccc(F)cc4)c3)nc3sccn23)n1`, for which the growth was 57.9%.

For `COc1ccc2c(ccn2C(=O)N2c3ccccc3Sc3ccccc32)c1`, the growth is 33.3%.

Turning to `CCCCCCNC(=O)Oc1ccc(/C(=C(\C)c2ccc(OC)cc2)c2ccc(OCCN(C)C)cc2)cc1`, the growth is 89.4%.

For `CCC(C)[C@H]1OC(=O)[C@H](C(C)C)N(C)C(=O)[C@@H](C(C)C)OC(=O)[C@H](C(C)C)N(C)C(=O)[C@@H](C(C)CC)OC(=O)[C@H](C(C)C)N(C)C1=O` (stereo not given in full), the growth is 6.11% (active).

For `C/C(=C(/c1ccc(O)cc1)c1ccc(OCCN2CCCC2)cc1)c1ccc(Cl)cc1`, the growth is -17.7% (active).

Take `O=C(Cn1cc(CN2C(=O)c3ccc([N+](=O)[O-])cc3C2=O)nn1)Nc1ccc(F)cc1Cl`: the growth is 92.3%.

For the compound `COc1cnc2c(c1)C(=O)c1c-2n(CCCn2ccnc2)c(=O)c2cc(OC)c(OC)cc12`, the growth was -11% (active).

As to `O=C(Nc1ccc(F)cc1)c1cc(-c2ccc(F)cc2F)ccc1O`, the growth is 5.12% (active).

Regarding `COc1cc(/C=N/Nc2ccnc3cc(Cl)ccc23)cc(OC)c1O`, the growth was 101%.

For the compound `COc1ccc(C(=O)n2cc(C=O)c3ccccc32)cc1`, the growth is 81.6%.

Turning to `O=C(Nc1cc(F)cc2cccnc12)c1cnc(N2CCOCC2)cn1`, the growth was 84.9%.

For `COc1ccc([C@H]2c3[nH]c4ccccc4c3C[C@@H]3C(=O)N(C4CCN(Cc5ccccc5)CC4)CC(=O)N23)c(OC)c1`, the growth was 87.2%.

Turning to `COc1ccc([C@H]2[C@H](O)C(=O)N2c2cc(OC)c(OC)c(OC)c2)cc1Cl`, the growth is 31%.

With `COc1ccc(S(=O)(=O)NCCCNc2nccc(-n3cnc4ccccc43)n2)cc1`, the growth was 76.3%.

`O=C(c1ccc(O)cc1)[C@@H]1[C@@H]2CCCN2[C@@]2(C(=O)N(C(=O)c3ccc(F)cc3)c3ccccc32)[C@H]1c1ccc(F)cc1`: the growth is 75.4%.

For the origin of these results see PubChem BioAssay (NCI).
